Results published in PubChem BioAssay AID463190 (Sanford-Burnham Center for Chemical Genomics, 2010).
Hit rate of the full screen: of about 330,000 compounds, about 7,300 (2.2%) were called active.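 How the source made its calls: active means inhibition of at least 40%; inactive means the rest.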 The sample as a whole holds a higher share of actives than the screen did.

Test: growth inhibition of tim10-1 ts yeast – luminescence, uHTS, primary screen (AID 463190);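 further: mutant grown at 25 °C; 0% = DMSO wells with yeast and 100% = wells holding no yeast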
Settings: S. cerevisiae tim10-1 ts strain growth, BacTiter-Glo, 24 h; at 20 µM; hits give high values
With `CCO[C@H]1OC(C(=O)N2CCN(Cc3ccccc3)CC2)=C[C@@H](c2cn(C(C)=O)c3ccccc23)[C@@H]1CCCO` the inhibition was 15% (inactive). In the case of `COc1ccc(N2CCN(c3ccc([N+](=O)[O-])cc3Cl)CC2)cc1`, the inhibition is reported as -1.93% (inactive). With `O=C(c1ccc2nc(N3CCOCC3)sc2c1)N1CCN(c2ccc(Cl)cc2)CC1` the inhibition was 49.1% (active). In the case of `Cc1ccccc1OCC(=O)Nc1ccc(S(=O)(=O)N2CCOCC2)cc1`, the inhibition is reported as 37.4% (inactive). For `COc1cnc(-c2ccccn2)nc1Oc1ccc(C(C)(C)C)cc1`, the inhibition was 35% (inactive). With `COCCN(C(=O)COC(=O)Cc1cccc(OC)c1)c1c(N)n(Cc2ccccc2)c(=O)[nH]c1=O` the inhibition was 0.462% (inactive). With `Cc1cc(C)c(NC(=O)c2oc3ccccc3c2COc2ccccc2)c(C)c1` the inhibition was 17% (inactive). With `COCCn1cnc2c1c(=O)n(CC(=O)NN)c(=O)n2Cc1ccccc1` the inhibition was 10.9% (inactive). With `Cn1c(=O)c(C(=O)Nc2ncccn2)c(O)c2ccccc21` the inhibition was 25.2% (inactive). For `Cc1cccc(N=Nc2c(C)[nH]n(-c3ccccc3)c2=O)c1`, the inhibition was 20.1% (inactive). With `O=C(NCC1CCCO1)C1CCN(C2CCN(C(=O)C3CCCCC3)CC2)CC1` (stereo unspecified) the inhibition was -2.3% (inactive). With `Cc1cccc(C)c1NC(=O)CSc1nnc(-c2ccccc2)n1Cc1ccc2c(c1)OCO2` the inhibition was 21.2% (inactive). For `Cc1cc([N+](=O)[O-])c(-c2ccc(/C=N/n3cnnc3)o2)cc1Cl`, the inhibition was 16.2% (inactive). With `COc1ccc(C(=O)Nc2ccccc2C(=O)N/N=C/c2ccc(O)c(OC)c2)cc1` the inhibition was 97% (active). With `Cc1ccccc1C(=O)N1CCC(C(=O)Oc2ccc(C#N)cc2)CC1` the inhibition was -2.27% (inactive). For `O=S(=O)(Nc1ccc(Oc2ncccn2)c(Cl)c1)c1ccc(F)cc1`, the inhibition was 15.3% (inactive). For `Cc1cc2c(c(=O)n1C)C(C(C)C)C(C#N)=C(N)O2` (stereo unspecified), the inhibition was -3.2% (inactive). For `O=C(Nc1ccccc1)c1nnsc1S(=O)(=O)c1ccc(Cl)cc1`, the inhibition was 87.7% (active). In the case of `O=S(=O)(c1ccc(Cl)cc1)c1nc(-c2ccco2)oc1N1CCCCC1`, the inhibition is reported as 26.4% (inactive). With `CCOC(=O)N1CCC(NC(=O)C(NS(=O)(=O)c2ccc3c(c2)CCN3C(=O)CC)C(C)C)CC1` (stereo unspecified) the inhibition was -1.74% (inactive). With `O=C(Nc1ccc2oc(-c3ccc4ccccc4c3)nc2c1)c1cccs1` the inhibition was 3.31% (inactive). With `Cc1ccc(S(=O)(=O)NCCC(c2ccccc2)c2ccccc2)cc1C(=O)O` the inhibition was 25.2% (inactive). For `O=C(COC(=O)C1CCCO1)Nc1nc(-c2ccc(F)cc2)cs1` (stereo unspecified), the inhibition was 5.58% (inactive). For `Cc1cc(C)cc(NC(=O)CCN2C(=O)c3ccccc3C2=O)c1`, the inhibition was 15.2% (inactive). In the case of `Cc1cc(/C=N/NC(=O)CC2(C)OCCO2)c(C)n1-c1ccc(Cl)c(Cl)c1`, the inhibition is reported as 1.86% (inactive). In the case of `C=C(C)Cn1c(C)cc(C)c(S(=O)(=O)c2ccccc2C)c1=O`, the inhibition is reported as 27.4% (inactive). For `CCOc1ccc(NC(=O)c2ccc(NC(=O)CN3C(=O)C(=O)N(CC(C)C)C3=O)cc2)cc1`, the inhibition was 2.57% (inactive). For `Cc1cccc(C)c1NC(=O)CN1C(=O)C(C)Oc2ccccc21` (stereo unspecified), the inhibition was 3.34% (inactive). For `Fc1ccccc1OCCSc1nc2ccccc2o1`, the inhibition was 27.5% (inactive). In the case of `O=C(CCc1ccccc1)NNC(=O)COc1ccc(Cl)cc1`, the inhibition is reported as 0.762% (inactive). With `CC1CCc2c(sc3nc4n(c(=O)c23)CCS4)C1` (stereo unspecified) the inhibition was 40.6% (active). With `CN(C)CCCN(C(=O)c1ccc(S(=O)(=O)N2CCCCCC2)cc1)c1nc2cc3c(cc2s1)OCCO3` the inhibition was 27.4% (inactive). With `Fc1cccc2ncnc(OCc3ccccc3)c12` the inhibition was 5.91% (inactive). In the case of `CCCCn1c(CCCNC(=O)CC)nc2ccccc21`, the inhibition is reported as 0.782% (inactive). For `CCCn1nnc2sc3c(c2c1=O)CCC(C)C3` (stereo unspecified), the inhibition was 9.67% (inactive). For `CCc1nn(CCCC(=O)Nc2ccc(C)c(C)c2)c(=O)c2cc3occc3n12`, the inhibition was 33.6% (inactive). For `O=C(NC1CCCCCC1)c1cccnc1Sc1ccc(Cl)cc1`, the inhibition was 17.4% (inactive). In the case of `Cc1cc(Nc2ccc(Br)cc2)nc2ccccc12`, the inhibition is reported as 29.6% (inactive). With `S=C(NCc1ccc(Cl)cc1)NC12CC3CC(CC(C3)C1)C2` the inhibition was 51.4% (active). In the case of `CCN=C1S/C(=C\c2cc(Br)ccc2OCC(=O)OCC)C(=O)N1CC`, the inhibition is reported as 25.5% (inactive). In the case of `Fc1ccc(N2CCN(Cc3cnc(Oc4ccc(Br)cc4)s3)CC2)cc1`, the inhibition is reported as 42.4% (active). With `NS(=O)(=O)c1ccc(CCNC(=S)Nc2ccc(S(N)(=O)=O)cc2)cc1` the inhibition was 8.83% (inactive). For `N/C(=N\OC(=O)c1cc(-c2ccccc2)nc2ccccc12)c1ccncc1`, the inhibition was 57.4% (active). In the case of `Cc1ccc(C(=O)OC2=CC(=O)CC(C)(C)C2)cc1`, the inhibition is reported as 31% (inactive). In the case of `Cc1onc(NC(=O)c2ccc([N+](=O)[O-])o2)c1Br`, the inhibition is reported as 42.4% (active). For `C=CCNC(=O)COC(=O)c1ccccc1C(=O)N(C)C1CCCCC1`, the inhibition was 16.1% (inactive). In the case of `CN(C(=O)COC(=O)CNC(=O)C12CC3CC(CC(C3)C1)C2)c1ccccc1`, the inhibition is reported as 4.63% (inactive). For `CCC(C)(C)NC(=O)C(c1ccc(OC)cc1)N(C(=O)CCC(=O)Nc1cc(C)on1)c1ccc(OC)cc1OC` (stereo unspecified), the inhibition was 6.97% (inactive). With `CCOC(=O)NC(=O)/C(C#N)=C\c1ccccc1` the inhibition was 2.89% (inactive). In the case of `Cc1nc(-c2ccccc2)cn2c1nc1ccccc12`, the inhibition is reported as 40.7% (active). With `CC(=O)C1=C(O)C(=O)N(c2cccnc2)C1c1ccc([N+](=O)[O-])cc1` (stereo unspecified) the inhibition was 0.316% (inactive). In the case of `COC(=O)c1c(C(=O)OC)c(-c2cccc(C)c2)n2c1CS(=O)C2` (stereo unspecified), the inhibition is reported as 10.8% (inactive). For `COc1ccc(S(=O)(=O)c2c[nH]c(=S)[nH]c2=O)cc1Cl`, the inhibition was -8.62% (inactive). In the case of `Cc1cc(OCC(=O)N2CCN(c3ncccn3)CC2)ccc1Cl`, the inhibition is reported as 16% (inactive). For `COc1ccc(NC(=O)c2sc(N3CCOCC3)nc2-c2ccccc2)c(OC)c1`, the inhibition was 33.9% (inactive). For `COc1ccc(CCNC(=O)C2CCCN(S(=O)(=O)c3ccc(OC)cc3)C2)cc1` (stereo unspecified), the inhibition was 1.05% (inactive). For `COc1ccc(C2Nc3ccccc3C(=O)N2c2ccc(Cl)cc2)cc1Cn1cc([N+](=O)[O-])cn1` (stereo unspecified), the inhibition was 28% (inactive). With `Cc1ccc(C)c(-n2ccnc2SCC(N)=O)c1` the inhibition was 1.23% (inactive). With `O=C(NC1Cc2ccccc2C1)c1cc(COc2cccc(C(F)(F)F)c2)on1` the inhibition was 18.4% (inactive). With `C/C(=N\NC(=O)c1cc2c(s1)CCC(C)C2)c1cccnc1` (stereo unspecified) the inhibition was 39.6% (inactive). With `O=C(Cc1ncc(C(F)(F)F)cc1Cl)Nc1cccc(Br)c1` the inhibition was 47.5% (active). For `Cc1ccc(S(=O)(=O)NC(C(=O)N2CCOCCOCCOCCOCC2)c2ccccc2)cc1` (stereo unspecified), the inhibition was 40.5% (active). With `COc1ccc(/C=C/C(=O)c2ccc(NS(=O)(=O)c3ccc(C)cc3)cc2)cc1O` the inhibition was 31.4% (inactive). For `CCCN(C(=O)CSc1nnnn1C)c1c(N)n(Cc2ccccc2)c(=O)[nH]c1=O`, the inhibition was -2.11% (inactive). In the case of `O=C(ON=C1CCN(S(=O)(=O)c2ccccc2)CC1)c1ccc(Cl)cc1`, the inhibition is reported as 65.8% (active). For `O=C(/C=C/Sc1ncn[nH]1)c1ccc(Cl)cc1`, the inhibition was 61.4% (active). In the case of `O=C(Cn1nc(Cc2cccnc2)c2ccccc2c1=O)NCC1COc2ccccc2O1` (stereo unspecified), the inhibition is reported as 14.3% (inactive). For `COC(=O)C1(CCSC)NC(c2ccc(OC)cc2OC)C2C(=O)N(c3cccc(C(C)=O)c3)C(=O)C21` (stereo unspecified), the inhibition was 8.92% (inactive). In the case of `Cc1cccnc1NC(=O)c1cccc(S(=O)(=O)N2CCN(c3ccc(F)cc3)CC2)c1`, the inhibition is reported as 23.8% (inactive). In the case of `CCOC(=O)c1cc(C#N)c(N2CCCCC2)nc1-c1ccccc1`, the inhibition is reported as -4.08% (inactive). In the case of `O=C(N/N=C/c1ccc([N+](=O)[O-])cc1)C(=O)N1CCCC1`, the inhibition is reported as 17.3% (inactive). With `Clc1ccc(C2CC(c3cccs3)n3ncnc3N2)cc1Cl` (stereo unspecified) the inhibition was 44.6% (active). For `Cc1ccccc1OCC(=O)NNC(=O)c1ccc(-n2cncn2)c([N+](=O)[O-])c1`, the inhibition was -11% (inactive). In the case of `Cc1ccc(C)c(N2CCN(C(=O)CCCCCn3c(=S)[nH]c4ccc(N5CCOCC5)cc4c3=O)CC2)c1`, the inhibition is reported as 0.092% (inactive). In the case of `Cc1ccc(Oc2ccc3c(c2)C(=O)N(c2cccc4cccnc24)C3=O)cc1`, the inhibition is reported as 18.3% (inactive). For `Cc1ccc(C(=O)NC23CC4CC(CC(C4)C2)C3)c(Cl)c1`, the inhibition was -11.9% (inactive). For `OCCCNC(c1ccccc1)c1ccc(O)cc1` (stereo unspecified), the inhibition was -5.16% (inactive). For `O=C(CCc1nc2ccccc2c(=O)[nH]1)OCC(=O)c1cccc(Cl)c1`, the inhibition was 18.5% (inactive). In the case of `COc1ccc(OC)c(S(=O)(=O)N2CCCC(C(=O)N3CCC(C(N)=O)CC3)C2)c1` (stereo unspecified), the inhibition is reported as -23.6% (inactive). For `COc1ccc(CNC(=O)COC(=O)/C=C/c2ccc(S(=O)(=O)N3CCOCC3)cc2)cc1`, the inhibition was 20% (inactive). With `Cn1c(SCc2nc3ccccc3s2)nnc1-c1ccc2c(c1)OCO2` the inhibition was -2.97% (inactive). In the case of `COc1ccc(C2C(C(=O)Nc3ccccc3OC)=C(C)Nc3nnnn32)c(OC)c1` (stereo unspecified), the inhibition is reported as 0.795% (inactive). For `O=C(Nc1nnc(-c2ccc(Cl)cc2)o1)c1ccccc1Br`, the inhibition was 6.25% (inactive). With `COc1ccc(Cl)cc1NC(=O)C(C)N1CCc2ccccc21` (stereo unspecified) the inhibition was 10.7% (inactive). For `Cc1cc(C)cc(C(=O)NC(=S)Nc2ccc3[nH]c(=O)[nH]c3c2)c1`, the inhibition was 12.4% (inactive). With `COc1ccc2oc(C(=O)OCC(=O)N(CC(C)C)c3c(N)n(Cc4ccccc4)c(=O)[nH]c3=O)c(C)c2c1` the inhibition was -2.22% (inactive). With `Cc1ccccc1Nc1nc(N)nc(COC(=O)CCC(=O)c2ccc(F)cc2)n1` the inhibition was 15.1% (inactive). In the case of `Cc1ccc(OS(=O)(=O)c2ccc(-c3csc(C)n3)s2)c(C)c1`, the inhibition is reported as 10.6% (inactive). In the case of `CCCN(CC1COc2ccccc2O1)C(=S)Nc1ccc(C)cc1` (stereo unspecified), the inhibition is reported as 46.4% (active). In the case of `O=C(COC(=O)CN1C(=O)C2CCCCC2C1=O)Nc1ccc(F)c(F)c1F` (stereo unspecified), the inhibition is reported as 8.83% (inactive). For `Nc1nonc1-n1nnc(C(=O)N/N=C/c2c[nH]c3ccccc23)c1-c1ccccc1`, the inhibition was 11.6% (inactive). In the case of `O=C(O)C1CCCN1S(=O)(=O)c1ccc(Br)cc1` (stereo unspecified), the inhibition is reported as -5.99% (inactive). For `CCN(C(=O)COC(=O)c1ccccc1O)c1cccc2ccccc12`, the inhibition was 24.2% (inactive). With `O=C(Nc1ccc(Cl)cc1)Nc1nnc(/C=C/c2ccccc2)s1` the inhibition was 5.19% (inactive). With `Cn1c(C(=O)OC(C(=O)NC2CCCCC2)c2ccccn2)cc2sccc21` (stereo unspecified) the inhibition was 40.4% (active). With `O=C1c2ccccc2S(=O)(=O)N1CC(O)Cn1c2ccccc2c2ccccc21` (stereo unspecified) the inhibition was 60.7% (active).
